# Laboratory results from PubChem BioAssay (NCI).
# The panel holds about 83,000 compounds, 20% with a hit somewhere; the sample as a whole holds those more often.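 Interpretation: 100, growth as untreated; towards 0, rising growth inhibition; 0, no net growth; 0 to -100, cell death. Compounds scoring below 10 were considered active.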 Unmarked numbers belong to inactive results. Activity calls are given as the source filed them.
# Columns and labels:
# Assay in all cases: NCI-60 one-dose screen, 48 h (100 = growth as untreated, 0 = no growth, -100 = all killed)
# Details in all cases: 10 µM unless noted
# DU-145 prostate = test system: DU-145 prostate
# K-562 leukemia = test system: K-562 leukemia
# MALME-3M melanoma = test system: MALME-3M melanoma
# MDA-MB-231 breast = test system: MDA-MB-231 breast
# RXF 393 renal = test system: RXF 393 renal
# SF-268 CNS = test system: SF-268 CNS
# SF-295 CNS = test system: SF-295 CNS
# SF-539 CNS = test system: SF-539 CNS
# UACC-257 melanoma = test system: UACC-257 melanoma
# M14 melanoma = test system: M14 melanoma
SMILES,growth (DU-145 prostate),growth (K-562 leukemia),growth (MALME-3M melanoma),growth (MDA-MB-231 breast),growth (RXF 393 renal),growth (SF-268 CNS),growth (SF-295 CNS),growth (SF-539 CNS),growth (UACC-257 melanoma),growth (M14 melanoma)
COc1ccc2c(OCc3nnc4ccc(-c5ccccc5)nn34)ccnc2c1,109% [2.5 µM],93.1% [2.5 µM],97.8% [2.5 µM],106% [2.5 µM],-13.9% [2.5 µM] (active),109% [2.5 µM],63.4% [2.5 µM],95.1% [2.5 µM],120% [2.5 µM],
CS(=O)(=O)N1CCN(Cc2cc3nc(-c4cccc5[nH]ncc45)nc(N4CCOCC4)c3s2)CC1,18.8%,64%,1.98% (active),51.5%,-23.3% (active),30.3%,3.4% (active),-2.44% (active),14.7%,40%
Cc1nc(Nc2n[nH]c3c2CN(C(=O)N[C@H](CN(C)C)c2ccccc2)C3(C)C)c2sccc2n1,6.06% (active),4.69% (active),-71.4% (active),-29.1% (active),-77.3% (active),-18.4% (active),-3.9% (active),-54.8% (active),-54.6% (active),
CCN(CC)CCNC(=O)c1c(C)[nH]c(/C=C2\C(=O)Nc3ccc(F)cc32)c1C,33.2%,-22.3% (active),-82.6% (active),0.117% (active),-71.4% (active),39.6%,67.3%,-88.8% (active),-40.4% (active),
COc1ccc(COc2cc3oc(=O)c4cc(C(C)O)ccc4c3cc2OC)cc1 (stereo not drawn),94.9%,20.1%,66.8%,67.2%,47.8%,55.8%,49%,60.7%,42.8%,
COc1cc(OC)c(/C=C/S(=O)(=O)Cc2ccc(OC)c(NCC(=O)O)c2)c(OC)c1,7.91% (active),8.38% (active),54.6%,39.7%,36.9%,30.3%,15.5%,-17.1% (active),48.7%,
O=C1OCC2=C1C(c1cccc(F)c1)c1cc3c(cc1N2CCO)OCCO3 (stereo not drawn),14.3%,8.66% (active),46.2%,24.8%,4.45% (active),34.5%,-15.9% (active),-31.7% (active),89%,
Cc1oc2c(C(=O)N/N=C\c3ccc(O)cc3O)c[nH]c2c1C,-33.5% (active),11.2%,5.32% (active),30.3%,39.3%,7.45% (active),12.3%,9.86% (active),17.8%,
CCOc1ccc(N=C(C)Nc2ccc(OCC)cc2)cc1,114%,99.6%,117%,118%,113%,88.8%,107%,118%,104%,101%
CCN(CC)c1cc2oc3cc(N)cc(=N)c-3nc2cc1C,85.7%,24.9%,1.85% (active),26.7%,86.2%,64.5%,48.1%,1.94% (active),32.9%,25.5%
CC(=O)c1c(C)c2cnc(Nc3ccc(N4CCNCC4)cn3)nc2n(C2CCCC2)c1=O,39.1%,6.83% (active),2.27% (active),36.5%,-0.541% (active),46.7%,70.3%,27.4%,-11.7% (active),29.2%
Cn1cc(-c2ccc(F)c(C(F)(F)F)c2)nc1C1CCN(c2ncnc3[nH]ncc23)CC1,77.3%,77.8%,76.5%,72.5%,56.7%,44.7%,70.8%,51.5%,74.3%,83.4%
O=C(Nc1cn[nH]c1-c1nc2ccc(CN3CCOCC3)cc2[nH]1)NC1CC1,41%,12.7%,51.8%,1.37% (active),-56.5% (active),23.8%,-10.5% (active),-60.9% (active),59.7%,34%
C=CC(=O)N1CCC(Oc2cc3c(Nc4ccc(Cl)c(Cl)c4F)ncnc3cc2OC)CC1,24.2%,12.6%,60.9%,17.3%,-46.6% (active),8.38% (active),15.9%,-8.55% (active),24.4%,28.8%
CO[C@H]1C[C@@H]2CC[C@@H](C)[C@@](O)(O2)C(=O)C(=O)N2CCCC[C@H]2C(=O)O[C@H]([C@H](C)C[C@@H]2CC[C@@H](OC(=O)C(C)(CO)CO)[C@H](OC)C2)CC(=O)[C@H](C)/C=C(\C)[C@@H](O)[C@@H](OC)C(=O)[C@H](C)C[C@H](C)\C=C/C=C/C=C/1C,37.7%,18.3%,24%,24.8%,-16.3% (active),30.9%,13.6%,4.68% (active),30.4%,32.3%
O=C(NC1CCNCC1)c1[nH]ncc1NC(=O)c1c(Cl)cccc1Cl,12.3%,5.78% (active),-38.8% (active),1.88% (active),-50% (active),9.79% (active),8.53% (active),-41.9% (active),-6.15% (active),9.93% (active)
O=C(/C=C/c1ccc2c(c1)OCO2)c1c(O)c2ccccc2oc1=O,109%,69.4%,101%,103%,135%,93.6%,100%,105%,78.1%,94.9%
Cc1cc(C(=O)NOCCO)c(Nc2ccc(I)cc2F)n(C)c1=O,69.8%,34.2%,-4.71% (active),40.7%,27.3%,78.9%,84%,60.8%,-19.6% (active),7.71% (active)
COc1cc2ncnc(Nc3ccc(O)cc3)c2cc1OC,61.3%,73%,102%,88.8%,82.3%,86.6%,98.8%,73.4%,63.7%,79.7%
CCCCn1c(C)nc2cc(Nc3nc(N4CCCCC4)nc4nc[nH]c34)ccc21,60.2%,28.7%,61.5%,39.2%,22.1%,60.4%,47.1%,71.2%,62.1%,32.8%
COC(=O)[C@@H](OC)[C@@H]1Cc2cc3cc(OC4CC(OC5CC(O)C(O)C(C)O5)C(O)C(C)O4)c(C)c(O)c3c(O)c2C(=O)[C@H]1OC1CC(OC2CC(OC3CC(C)(O)C(O)C(C)O3)C(O)C(C)O2)C(O)C(C)O1 (stereo partly drawn),10.2%,4.16% (active),-58% (active),-8.44% (active),-73% (active),3.86% (active),-10.6% (active),-41.6% (active),-11.2% (active),-71.5% (active)
Brc1ccc([I+]c2ccc(Br)cc2)cc1,52.6%,9.03% (active),35.7%,15.1%,40.6%,-56.7% (active),27.5%,27.3%,27%,10.3%
Cc1csc(-c2nnc(Nc3ccc(Oc4ncccc4-c4ccnc(N)n4)cc3)c3ccccc23)c1,55.8%,40%,18.6%,37.7%,8.98% (active),58.3%,60.2%,41.1%,20.8%,15.4%
Cc1cc(NCC(=O)Nc2ccc(-c3nc4ccccc4s3)cc2)no1,95.9%,83%,89.5%,108%,105%,87.4%,96.4%,105%,99.7%,106%
Cc1[nH]c(/C=C2\C(=O)Nc3ccc(F)cc32)c(C)c1C(=O)NC[C@H](O)CN1CCOCC1,31.3%,24%,-7.48% (active),29.8%,-17.1% (active),40.9%,64%,28%,42.3%,7.61% (active)
COc1cc2ncnc3c2cc1OCCCCCN(C)Cc1ccc(Br)cc1N3,31.1%,26.1%,71.8%,63.7%,69.3%,65.1%,78.7%,88.6%,31.5%,36.9%
